In the library only some 3% were active in any assay of this set; here they are far more common.
SENP8 block-1 – SENP8 protease inhibitors, primary screen, biochemical, luminescence; purified SENP8, Z-RLRGG-aminoluciferin cleavage; 330,000 compounds, 1.2% hits; inhibition, % at 10 µM; Sentrin-specific protease 8 (Homo sapiens), Q96LD8; in the data active = inhibition above about 50%
SENP8 block-2 – human SENP8 protease inhibitors, primary screen, biochemical, fluorescence, Nedd8 protein substrate, uHTS | Sentrin-specific protease 8 (Homo sapiens), Q96LD8 | recombinant SENP8 | inhibition, % at 20 µM | AID 602440, 2012 | 360,000 compounds, 0.64% hits; in the data active = inhibition mostly above about 40%, no sharp cut-off; inactive = mostly below about 27%
SENP6 block – SENP6 protease inhibitors, primary screen, biochemical, luminescence, uHTS | Sentrin-specific protease 6 (Homo sapiens), Q9GZR1 | Recombinant SENP6 catalytic domain, aminoluciferin luminescence | inhibition, % at 10 µM | 330,000 compounds, 1.8% hits | AID 2599, 2010;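 active = inhibition above about 50% at the single tested dose, limit read from the data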;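 note: plate controls were DMSO wells with enzyme for no effect and DMSO wells lacking enzyme for full effect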
Target sequence (Q9GZR1 628-1112 limits assumed): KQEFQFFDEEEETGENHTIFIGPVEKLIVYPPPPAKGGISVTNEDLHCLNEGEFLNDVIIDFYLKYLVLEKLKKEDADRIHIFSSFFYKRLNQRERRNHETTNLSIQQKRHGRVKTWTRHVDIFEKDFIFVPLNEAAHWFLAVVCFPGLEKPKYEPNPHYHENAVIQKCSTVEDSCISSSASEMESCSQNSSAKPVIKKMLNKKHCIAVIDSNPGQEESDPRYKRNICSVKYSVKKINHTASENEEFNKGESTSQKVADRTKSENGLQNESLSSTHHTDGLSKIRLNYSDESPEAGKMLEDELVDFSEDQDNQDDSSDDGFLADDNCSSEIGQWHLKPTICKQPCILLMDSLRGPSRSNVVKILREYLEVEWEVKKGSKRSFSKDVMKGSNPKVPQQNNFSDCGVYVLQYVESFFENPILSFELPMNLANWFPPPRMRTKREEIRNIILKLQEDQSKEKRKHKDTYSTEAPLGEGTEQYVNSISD
SENP7 block – SENP7 protease inhibitors, primary screen, biochemical, luminescence, uHTS | recombinant SENP7, Z-RLRGG-aminoluciferin luminescence, 40 min | inhibition, % at 5 µM | 330,000 compounds, 1.5% hits | AID 434973, 2010;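 active = inhibition above about 50% at the single test dose, limit read from the data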;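 note: plate controls were DMSO with enzyme for no effect and no enzyme buffer wells for full effect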
PPC-1+TRAIL kill – compounds killing PPC-1 cancer cells with TRAIL present, primary screen, TRAIL potentiator project, ATPLite luminescence, uHTS | PPC-1 cells + TRAIL, ATPLite viability luminescence | cell killing (% activity), % at 4 µM or 5 µM | 220,000 compounds, 0.41% hits | AID 1443, 2008;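 active = cell killing above 50% in the first pass at 4 µM, then a duplicate retest at 5 µM averaging 50% or more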;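 note: plate controls were cells with TRAIL plus DMSO for no effect and medium-only wells lacking cells for full effect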
C8 TRAIL sens – viability loss with TRAIL in NB7+C8 cells, primary screen, TRAIL sensitizer project, cell-based, ATPlite luminescence | inhibition (viability loss, TRAIL sensitization), % at 10 µM | 360,000 compounds, 1% hits | AID 624354, 2012;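 active = compounds causing at least 50% loss of cell viability in the single-dose screen, relative to plate controls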
Starred values were filed as active, the others as inactive; nt = no result given.

SMILES | SENP8 block-1 | SENP8 block-2 | SENP6 block | SENP7 block | PPC-1+TRAIL kill | C8 TRAIL sens
CCCCNC(=O)Cn1nc(Cc2ccncc2)c2ccccc2c1=O | 2 | 18 | 0 | 4 | nt | 0
COc1ccc(C(=O)CN2C(=O)c3ccccc3S2(=O)=O)cc1 | -2 | 2 | -11 | 5 | 38 | 65*
CC(C)(CNC(=O)c1ccc([N+](=O)[O-])c(Cl)c1)CNC(=O)c1ccc([N+](=O)[O-])c(Cl)c1 | 4 | 19 | -7 | 5 | 28 | 53*
N/C(Cc1ccc(Cl)cc1)=N\OC(=O)c1cccc2ccccc12 | 2 | -46 | 11 | -3 | 16 | 68*
Oc1ccccc1-c1cc(C(F)(F)F)[nH]n1 | nt | nt | nt | nt | 2 | nt
CNC(=O)/C(C#N)=C/c1ccc(-c2nc3ccccc3s2)o1 | -2 | -422 | -3 | 64* | 9 | 3
O=C(Nc1nc(-c2ccc([N+](=O)[O-])cc2)cs1)c1c(F)cccc1F | 2 | 7 | -11 | 5 | 5 | -8
O=C(N/N=C/c1sc2ccccc2c1O)c1ccccc1 | 2 | -54 | 40 | 3 | 27 | 53*
Cc1cccc(N/N=C/c2ccccc2O)c1 | 4 | -9 | 10 | 6 | 18 | 6
Clc1ccccc1OCc1nc(-c2ccccn2)no1 | 69* | 26 | 86* | 84* | 16 | 28
Cc1ccc(/C=N/NC(=O)c2nn(C)cc2Cl)cc1 | 15 | 10 | 29 | 29 | 43 | 68*
CSc1cccc(NC(C)=O)c1 | -2 | -2 | -13 | 1 | 1 | -8
N#C/C(=N/Nc1ccc(OC(F)(F)F)cc1)C(N)=S | 49 | 46* | 79* | -55 | 1 | 38
CC(=O)c1cccc(NC(=O)CSc2ccc(-c3ccc4c(c3)OCO4)nn2)c1 | -27 | 1 | -34 | -2 | 28 | 64*
CCCCCN=C(N)N/N=C/c1c[nH]c2ccc(OC)cc12 | -10 | 1 | -22 | 8 | nt | 94*
CC1CC1C(=O)Nc1nc2ccc(Cl)cc2s1 (configuration not stated) | -3 | 16 | 1 | -2 | nt | 15
CCCCCCCCCCn1ccc(=N)cc1 | 0 | 22 | -8 | 3 | 47 | 55*
CCc1nc2ccc(C(=O)NCc3ccc4c(c3)OCO4)cn2c1N(CC)Cc1cccc(Br)c1 | nt | 7 | nt | nt | nt | 1
CN(C)CCCNC(=O)c1ccc(-c2nc(-c3ccc(Cl)cc3)cs2)cc1 | -7 | -204 | 2 | 2 | 5 | 90*
CCS(=O)(=O)N1Cc2cc(C(=O)N(C)C)nc(-c3cccc(-c4ccc(F)cc4)c3)c2[C@H]1CCO | nt | 9 | nt | nt | nt | 9
O=C(/C=C/c1c(F)cccc1Cl)Nc1nc2ccccc2[nH]1 | -28 | 6 | -27 | 69* | 23 | 28
O=C(Nc1ccc2c(c1)OCO2)c1cc(-c2ccccc2Cl)on1 | -20 | -2 | -19 | 23 | nt | 40
O=[N+]([O-])c1ccc(-c2nc(C(Cl)Cl)c3ccccc3n2)cc1 | -6 | 20 | -6 | -15 | 12 | 60*
O=C(N/N=C/c1ccc([N+](=O)[O-])o1)c1cc(-c2ccncc2)nc2ccccc12 | 2 | 33 | 3 | 6 | 6 | 23
CC(=O)Nc1ccc(S(=O)(=O)NC(C)C(=O)OCC(=O)Nc2ccc(F)cc2Cl)cc1 (configuration not stated) | nt | 18 | nt | nt | nt | -11
SMILES | SENP8 block-1 | SENP8 block-2 | SENP6 block | SENP7 block | PPC-1+TRAIL kill | C8 TRAIL sens
CN1CCN(Cc2oc(CO)cc(=O)c2O)CC1 | -9 | 14 | -6 | -3 | -3 | -3
Oc1c(C=NCc2ccncc2)sc2ccccc12 | 13 | nt | 7 | 2 | 5 | nt
COCCn1c(N)c(S(=O)(=O)c2cccs2)c2nc3ccccc3nc21 | 2 | -325 | 20 | 4 | 6 | -49
C=C1CC2(OC1=O)c1ccccc1CCc1ccccc12 | nt | 10 | nt | nt | nt | 91*
CCOc1ccc(Cl)cc1-c1cc(C(=O)NCc2cccc(C(F)(F)F)c2)[nH]n1 | nt | 14 | nt | nt | nt | 18
CCC(CO)Oc1cc(NCc2ccc(C)cc2)c2ncn(C(C)C)c2c1 (configuration not stated) | -6 | 24 | -9 | -7 | nt | -6
COc1ccc(C(=O)O/N=C2\C(=O)N(C)c3ccccc32)cc1 | -17 | 18 | -18 | -5 | nt | -3
